Measured values published in the supplement of paper PMC10849652.
Of roughly 7,900 targets only a part is listed; those with a hit were picked by preference. About 0.6% of all pairs of compound and target were hits.

Assays:
Assay in all cases: log2 fold change, soluble protein after heating vs DMSO (PISA); higher = thermal stabilisation; K562 cells, 10 uM, 30 min; active = over 0.2 and 3.5 SD of the protein, either way, in both replicates (recomputed)
[1] = compound: COC1=CC=C(C=C1)CN2C=CC3=C2C=C(C=C3)C(=O)NO
Procedure, shortened: (§1)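 Thermal stability values are relative to control samples and come from duplicates. They are expressed as log2 fold changes. For measurement, K562 cells (2×10^6 cells/mL) received 10 μM compound for 30 min, and aliquots were heated for 3 min over 48°C-58°C, pooled, and extracted at 4°C in PBS with 0.5% NP-40. Soluble protein, the supernatant after 21,000xg for 90 min, was quantified by TMTpro 16plex LC-MS/MS with equalised channel sums.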

filanesib = compound: CON(C)C(=O)N1N=C(c2cc(F)ccc2F)S[C@@]1(CCCN)c1ccccc1 [filanesib]
Procedure, shortened: as §1

zotarolimus = compound: CO[C@H]1C[C@@H]2CC[C@@H](C)[C@@](O)(O2)C(=O)C(=O)N2CCCC[C@H]2C(=O)O[C@H]([C@H](C)C[C@@H]2CC[C@H](n3cnnn3)[C@H](OC)C2)CC(=O)[C@H](C)/C=C(\C)[C@@H](O)[C@@H](OC)C(=O)[C@H](C)C[C@H](C)/C=C/C=C/C=C/1C [zotarolimus]
Procedure, shortened: as §1

idasanutlin = compound: COc1cc(C(=O)O)ccc1NC(=O)[C@@H]1N[C@@H](CC(C)(C)C)[C@](C#N)(c2ccc(Cl)cc2F)[C@H]1c1cccc(Cl)c1F [idasanutlin]
Procedure, shortened: as §1

alisertib = compound: COc1cc(Nc2ncc3c(n2)-c2ccc(Cl)cc2C(c2c(F)cccc2OC)=NC3)ccc1C(=O)O [alisertib]
Procedure, shortened: as §1

[2] = compound: COc1cc2nc(-c3cc(F)ccc3O)nc(N[C@@H]3CNC[C@H]3C(C)(C)O)c2cc1OC
Procedure, shortened: as §1

gefitinib = compound: COc1cc2ncnc(Nc3ccc(F)c(Cl)c3)c2cc1OCCCN1CCOCC1 [gefitinib]
Procedure, shortened: as §1

[3] = compound: COc1cccc2cc(-c3nc([C@H]4CC[C@H](C(=O)O)CC4)n4ncnc(N)c34)[nH]c12
Procedure, shortened: as §1

lapatinib = compound: CS(=O)(=O)CCNCc1ccc(-c2ccc3ncnc(Nc4ccc(OCc5cccc(F)c5)c(Cl)c4)c3c2)o1 [lapatinib]
Procedure, shortened: as §1

pictilisib = compound: CS(=O)(=O)N1CCN(Cc2cc3nc(-c4cccc5[nH]ncc45)nc(N4CCOCC4)c3s2)CC1 [pictilisib]
Procedure, shortened: as §1

[4] = compound: CS(=O)(=O)c1ccc(-c2cnc(N)c(C(=O)Nc3ccccc3)n2)cc1
Procedure, shortened: as §1

crizotinib = compound: C[C@@H](Oc1cc(-c2cnn(C3CCNCC3)c2)cnc1N)c1c(Cl)ccc(F)c1Cl [crizotinib]
Procedure, shortened: as §1

[5] = compound: C[C@@H]1COCCN1C2=NC(=NC(=C2)C3(CC3)S(=O)(=O)C)C4=C5C=CNC5=CC=C4
Procedure, shortened: as §1

[6] = compound: C[C@H](C1=CC=C(C=C1)C(=O)NC2=C3C=CNC3=NC=C2)N
Procedure, shortened: as §1

duvelisib = compound: C[C@H](Nc1ncnc2nc[nH]c12)c1cc2cccc(Cl)c2c(=O)n1-c1ccccc1 [duvelisib]
Procedure, shortened: as §1

gandotinib = compound: Cc1cc(Nc2cc(CN3CCOCC3)c3nc(C)c(Cc4ccc(Cl)cc4F)n3n2)n[nH]1 [gandotinib]
Procedure, shortened: as §1

tozasertib = compound: Cc1cc(Nc2cc(N3CCN(C)CC3)nc(Sc3ccc(NC(=O)C4CC4)cc3)n2)n[nH]1 [tozasertib]
Procedure, shortened: as §1

[7] = compound: Cc1cc(SCc2sc(-c3ccc(C(F)(F)F)cc3)nc2C)ccc1OCC(=O)O
Procedure, shortened: as §1

doramapimod = compound: Cc1ccc(-n2nc(C(C)(C)C)cc2NC(=O)Nc2ccc(OCCN3CCOCC3)c3ccccc23)cc1 [doramapimod]
Procedure, shortened: as §1

ispinesib = compound: Cc1ccc(C(=O)N(CCCN)[C@@H](c2nc3cc(Cl)ccc3c(=O)n2Cc2ccccc2)C(C)C)cc1 [ispinesib]
Procedure, shortened: as §1

Measured: log2 fold change

EOGT (UniProt Q5NDL2)
Sequence of UniProt Q5NDL2 (Q5NDL2 whole entry, looked up): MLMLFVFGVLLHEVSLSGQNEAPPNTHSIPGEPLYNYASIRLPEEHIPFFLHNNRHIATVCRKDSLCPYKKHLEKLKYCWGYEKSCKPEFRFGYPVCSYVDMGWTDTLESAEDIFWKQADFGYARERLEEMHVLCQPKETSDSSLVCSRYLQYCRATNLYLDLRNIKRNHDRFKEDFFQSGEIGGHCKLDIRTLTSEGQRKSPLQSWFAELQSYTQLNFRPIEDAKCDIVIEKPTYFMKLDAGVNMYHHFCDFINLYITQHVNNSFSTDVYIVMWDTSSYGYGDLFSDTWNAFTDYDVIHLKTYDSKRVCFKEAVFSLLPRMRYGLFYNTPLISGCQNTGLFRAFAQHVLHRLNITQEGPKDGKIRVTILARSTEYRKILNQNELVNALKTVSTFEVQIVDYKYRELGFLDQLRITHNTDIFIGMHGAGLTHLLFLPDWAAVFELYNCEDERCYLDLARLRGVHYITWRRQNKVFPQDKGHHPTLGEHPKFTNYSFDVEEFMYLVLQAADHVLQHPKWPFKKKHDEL
inactive: [1] -0.026 | filanesib 0.053 | zotarolimus 0.013 | idasanutlin 0.036 | alisertib 0.028 | [2] 0.056 | gefitinib 0.008 | [3] -0.021 | lapatinib 0.068 | pictilisib 0.007 | [4] 0.052 | crizotinib 0 | [5] -0.054 | [6] 0.069 | duvelisib 0.045 | gandotinib -0.003 | tozasertib -0.05 | [7] -0.137 | doramapimod 0.068 | ispinesib -0.006

DCAF10 (UniProt Q5QP82)
Sequence of UniProt Q5QP82 (Q5QP82 whole entry, looked up): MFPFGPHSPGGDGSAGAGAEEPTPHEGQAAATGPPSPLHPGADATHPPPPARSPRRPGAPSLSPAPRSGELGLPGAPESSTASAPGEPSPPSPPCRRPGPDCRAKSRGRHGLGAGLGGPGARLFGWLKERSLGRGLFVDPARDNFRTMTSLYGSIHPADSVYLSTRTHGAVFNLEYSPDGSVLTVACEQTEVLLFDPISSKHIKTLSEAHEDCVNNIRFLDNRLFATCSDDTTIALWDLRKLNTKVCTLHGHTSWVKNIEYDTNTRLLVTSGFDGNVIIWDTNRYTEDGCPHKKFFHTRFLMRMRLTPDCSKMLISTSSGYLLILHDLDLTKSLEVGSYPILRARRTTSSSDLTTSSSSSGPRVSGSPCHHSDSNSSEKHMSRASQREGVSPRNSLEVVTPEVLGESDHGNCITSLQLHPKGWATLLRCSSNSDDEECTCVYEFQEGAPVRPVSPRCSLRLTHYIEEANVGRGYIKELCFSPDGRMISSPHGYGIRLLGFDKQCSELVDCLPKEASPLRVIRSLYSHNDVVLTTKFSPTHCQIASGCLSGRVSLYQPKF
inactive: [1] -0.047 | filanesib 0.016 | zotarolimus -0.01 | idasanutlin 0.002 | alisertib 0.09 | [2] 0.076 | gefitinib -0.051 | [3] -0.067 | lapatinib -0.081 | pictilisib 0.032 | [4] 0.036 | crizotinib 0.007 | [5] 0.037 | [6] 0.017 | duvelisib -0.046 | gandotinib -0.15 | tozasertib 0.007 | [7] -0.098 | doramapimod 0.055 | ispinesib -0.059

DNTTIP2 (UniProt Q5QJE6)
inactive: [1] -0.095 | filanesib 0.217 | zotarolimus 0.061 | idasanutlin 0.267 | alisertib -0.072 | [2] -0.09 | gefitinib -0.014 | [3] -0.002 | lapatinib 0 | pictilisib 0.008 | [4] 0.012 | crizotinib -0.028 | [5] -0.051 | [6] 0.268 | duvelisib -0.26 | gandotinib 0.107 | tozasertib -0.037 | [7] 0.052 | doramapimod 0.129 | ispinesib -0.093

ECPAS (UniProt Q5VYK3)
inactive: [1] 0.004 | filanesib -0.004 | zotarolimus 0.033 | idasanutlin -0.127 | alisertib -0.001 | [2] 0.055 | gefitinib -0.007 | [3] -0.087 | lapatinib -0.033 | pictilisib 0.005 | [4] 0 | crizotinib -0.18 | [5] 0.01 | [6] 0.081 | duvelisib 0.024 | gandotinib -0.115 | tozasertib 0.048 | [7] 0.099 | doramapimod -0.032 | ispinesib -0.016

DNM2 (UniProt P50570)
Sequence of UniProt P50570 (P50570 whole entry, looked up): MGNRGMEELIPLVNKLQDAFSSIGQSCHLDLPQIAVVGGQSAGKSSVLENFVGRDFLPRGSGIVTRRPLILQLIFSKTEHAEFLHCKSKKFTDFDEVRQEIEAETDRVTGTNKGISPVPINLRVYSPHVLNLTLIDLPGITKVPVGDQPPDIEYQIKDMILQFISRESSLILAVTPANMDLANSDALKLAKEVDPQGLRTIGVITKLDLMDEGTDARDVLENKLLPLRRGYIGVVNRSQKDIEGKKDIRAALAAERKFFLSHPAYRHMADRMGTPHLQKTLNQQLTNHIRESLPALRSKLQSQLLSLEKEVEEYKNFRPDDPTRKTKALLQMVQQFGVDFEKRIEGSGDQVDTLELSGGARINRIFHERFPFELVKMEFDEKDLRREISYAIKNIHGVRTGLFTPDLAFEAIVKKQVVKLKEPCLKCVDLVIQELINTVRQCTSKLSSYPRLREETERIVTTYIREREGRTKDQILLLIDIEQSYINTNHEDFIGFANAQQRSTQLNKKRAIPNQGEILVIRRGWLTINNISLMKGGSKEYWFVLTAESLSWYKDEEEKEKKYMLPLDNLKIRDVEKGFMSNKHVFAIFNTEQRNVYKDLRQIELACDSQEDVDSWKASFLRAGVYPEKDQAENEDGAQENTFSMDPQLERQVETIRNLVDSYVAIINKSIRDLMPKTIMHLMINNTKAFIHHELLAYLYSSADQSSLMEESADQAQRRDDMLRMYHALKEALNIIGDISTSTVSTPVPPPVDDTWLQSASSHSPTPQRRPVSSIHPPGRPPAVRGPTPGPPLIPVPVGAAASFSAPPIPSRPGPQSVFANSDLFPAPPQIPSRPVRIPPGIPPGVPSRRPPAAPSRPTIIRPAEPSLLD
inactive: [1] -0.022 | filanesib -0.107 | zotarolimus 0.016 | idasanutlin -0.078 | alisertib -0.073 | [2] 0.099 | gefitinib 0.002 | [3] 0.023 | lapatinib -0.026 | pictilisib 0.021 | [4] 0.017 | crizotinib -0.082 | [5] 0.062 | [6] -0.021 | duvelisib 0.05 | gandotinib -0.06 | tozasertib -0.071 | [7] 0.039 | doramapimod -0.039 | ispinesib -0.01

EEF1D isoform 2 (UniProt P29692)
inactive: [1] -0.038 | filanesib 0.034 | zotarolimus 0.036 | idasanutlin -0.042 | alisertib -0.016 | [2] 0.028 | gefitinib 0.028 | [3] -0.011 | lapatinib 0.022 | pictilisib -0.01 | [4] 0.043 | crizotinib 0.004 | [5] -0.028 | [6] 0.066 | duvelisib -0.011 | gandotinib -0.057 | tozasertib 0.038 | [7] 0.04 | doramapimod 0.026 | ispinesib -0.055

DHX40 (UniProt Q8IX18)
inactive: [1] -0.025 | filanesib 0.022 | zotarolimus 0.008 | idasanutlin 0.025 | alisertib -0.146 | [2] -0.019 | gefitinib 0.31 | [3] -0.037 | lapatinib 0.039 | pictilisib -0.014 | [4] 0.018 | crizotinib -0.109 | [5] -0.003 | [6] 0.03 | duvelisib 0.005 | gandotinib -0.079 | tozasertib -0.089 | [7] 0.01 | doramapimod 0.065 | ispinesib -0.215

FAM3A (UniProt P98173)
Sequence of UniProt P98173 (P98173 whole entry, looked up): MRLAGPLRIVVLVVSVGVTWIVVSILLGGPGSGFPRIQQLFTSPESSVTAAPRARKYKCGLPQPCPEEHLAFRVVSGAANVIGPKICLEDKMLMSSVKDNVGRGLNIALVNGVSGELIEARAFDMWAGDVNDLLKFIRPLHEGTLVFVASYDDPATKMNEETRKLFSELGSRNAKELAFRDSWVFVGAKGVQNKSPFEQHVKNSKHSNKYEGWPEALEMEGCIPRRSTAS
inactive: [1] -0.057 | filanesib -0.022 | zotarolimus 0.005 | idasanutlin 0.007 | alisertib 0.044 | [2] -0.021 | gefitinib 0.04 | [3] 0.066 | lapatinib 0.067 | pictilisib 0.055 | [4] 0.01 | crizotinib -0.071 | [5] 0.07 | [6] 0.01 | duvelisib 0.006 | gandotinib 0.014 | tozasertib -0.025 | [7] -0.075 | doramapimod 0.009 | ispinesib -0.065

EMD (UniProt P50402)
inactive: [1] -0.049 | filanesib -0.013 | zotarolimus 0.007 | idasanutlin 0.037 | alisertib -0.08 | [2] -0.031 | gefitinib -0.053 | [3] 0.074 | lapatinib -0.025 | pictilisib 0.093 | [4] 0.042 | [5] 0.019 | [6] 0.018 | duvelisib -0.033 | gandotinib -0.047 | tozasertib -0.049 | [7] 0.015 | doramapimod 0.018 | ispinesib -0.092
active: crizotinib -0.215

DHX36 (UniProt Q9H2U1)
Sequence of UniProt Q9H2U1 (Q9H2U1 whole entry, looked up): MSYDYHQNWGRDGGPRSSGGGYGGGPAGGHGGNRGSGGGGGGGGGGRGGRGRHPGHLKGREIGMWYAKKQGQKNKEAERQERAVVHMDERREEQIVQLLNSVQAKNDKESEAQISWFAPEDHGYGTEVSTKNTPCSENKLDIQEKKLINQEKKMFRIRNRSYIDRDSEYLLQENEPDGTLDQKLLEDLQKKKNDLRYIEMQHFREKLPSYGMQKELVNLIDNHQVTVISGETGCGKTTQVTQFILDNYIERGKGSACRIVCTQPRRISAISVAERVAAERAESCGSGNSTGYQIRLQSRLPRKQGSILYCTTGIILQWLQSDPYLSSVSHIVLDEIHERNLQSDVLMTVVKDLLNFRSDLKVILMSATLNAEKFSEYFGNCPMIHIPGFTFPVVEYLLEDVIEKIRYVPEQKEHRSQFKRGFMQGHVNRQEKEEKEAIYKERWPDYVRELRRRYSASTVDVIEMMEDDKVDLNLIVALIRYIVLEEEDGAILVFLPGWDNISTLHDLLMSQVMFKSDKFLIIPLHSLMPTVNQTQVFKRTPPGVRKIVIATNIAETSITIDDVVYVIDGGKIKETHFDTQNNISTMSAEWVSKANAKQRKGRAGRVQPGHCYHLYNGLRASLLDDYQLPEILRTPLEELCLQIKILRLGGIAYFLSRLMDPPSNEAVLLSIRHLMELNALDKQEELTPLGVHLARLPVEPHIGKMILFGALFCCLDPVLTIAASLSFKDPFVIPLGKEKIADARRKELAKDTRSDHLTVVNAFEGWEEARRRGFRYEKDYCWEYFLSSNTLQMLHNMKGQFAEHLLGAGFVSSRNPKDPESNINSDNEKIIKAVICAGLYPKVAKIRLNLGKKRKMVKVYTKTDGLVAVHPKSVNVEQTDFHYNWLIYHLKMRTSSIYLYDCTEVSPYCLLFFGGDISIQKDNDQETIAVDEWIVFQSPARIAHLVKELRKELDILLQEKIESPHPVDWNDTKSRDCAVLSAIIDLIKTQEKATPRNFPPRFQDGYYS
inactive: [1] 0.04 | filanesib 0.119 | zotarolimus 0.024 | idasanutlin 0.017 | alisertib 0.025 | [2] 0.017 | gefitinib -0.127 | [3] 0.059 | lapatinib 0.025 | pictilisib -0.038 | [4] -0.071 | crizotinib -0.101 | [5] -0.062 | [6] 0.2 | duvelisib -0.029 | gandotinib 0.069 | tozasertib -0.047 | [7] 0.045 | doramapimod 0.051 | ispinesib -0.081

CUTA isoform 2 (UniProt O60888)
Sequence of UniProt O60888 (O60888 whole entry, looked up): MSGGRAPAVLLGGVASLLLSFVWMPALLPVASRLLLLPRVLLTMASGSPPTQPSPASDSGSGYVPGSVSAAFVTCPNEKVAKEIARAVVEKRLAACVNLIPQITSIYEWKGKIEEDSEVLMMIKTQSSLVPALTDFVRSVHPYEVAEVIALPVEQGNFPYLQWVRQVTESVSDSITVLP
inactive: [1] 0.248 | filanesib 0.108 | zotarolimus -0.159 | idasanutlin 0.002 | alisertib -0.055 | [2] -0.225 | gefitinib 0.037 | [3] 0.012 | lapatinib 0.023 | pictilisib -0.358 | [4] 0.073 | crizotinib -0.045 | [5] 0.021 | [6] -0.001 | duvelisib 0.01 | gandotinib 0.131 | tozasertib -0.05 | [7] -0.049 | doramapimod -0.019 | ispinesib 0.109

DNAH11 (UniProt Q96DT5)
inactive: [1] 0 | filanesib 0.047 | zotarolimus 0.04 | idasanutlin 0.03 | alisertib -0.025 | [2] -0.137 | gefitinib -0.002 | [3] -0.203 | lapatinib 0.216 | pictilisib 0.552 | [4] -0.054 | crizotinib 0.071 | [5] 0.062 | duvelisib 0.073 | gandotinib 0.104 | tozasertib -0.165 | [7] -0.069 | doramapimod 0.037 | ispinesib -0.125
active: [6] 0.695

CTSB (UniProt P07858)
inactive: [1] 0.044 | filanesib -0.16 | zotarolimus 0.044 | idasanutlin 0.032 | alisertib 0.007 | [2] -0.006 | gefitinib 0.024 | [3] 0.03 | lapatinib -0.016 | pictilisib 0.043 | [4] 0.048 | [5] 0.057 | [6] -0.042 | duvelisib 0.016 | gandotinib 0.006 | tozasertib -0.006 | [7] 0.015 | doramapimod -0.014
active: crizotinib -0.508 | ispinesib -0.403

DHRS1 (UniProt Q96LJ7)
Sequence of UniProt Q96LJ7 (Q96LJ7 whole entry, looked up): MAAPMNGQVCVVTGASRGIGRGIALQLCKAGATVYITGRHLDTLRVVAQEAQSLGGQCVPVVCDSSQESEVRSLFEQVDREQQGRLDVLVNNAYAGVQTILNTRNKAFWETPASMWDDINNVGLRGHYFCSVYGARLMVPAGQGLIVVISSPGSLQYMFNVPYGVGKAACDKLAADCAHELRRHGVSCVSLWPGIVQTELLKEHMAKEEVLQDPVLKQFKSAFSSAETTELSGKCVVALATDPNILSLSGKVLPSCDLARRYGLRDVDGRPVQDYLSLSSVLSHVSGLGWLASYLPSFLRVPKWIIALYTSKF
inactive: [1] 0.159 | filanesib 0.061 | zotarolimus 0.448 | alisertib -0.025 | [2] 0.115 | gefitinib 0.494 | [3] -0.113 | lapatinib 0.096 | pictilisib 0.009 | [4] 0.009 | crizotinib 0.248 | [5] 0.089 | [6] -0.028 | duvelisib 0.438 | gandotinib 0.297 | tozasertib 0.009 | [7] 0.571 | doramapimod 0.557 | ispinesib 0.247
active: idasanutlin 0.952

EVC2 (UniProt Q86UK5)
Sequence of UniProt Q86UK5 (Q86UK5 whole entry, looked up): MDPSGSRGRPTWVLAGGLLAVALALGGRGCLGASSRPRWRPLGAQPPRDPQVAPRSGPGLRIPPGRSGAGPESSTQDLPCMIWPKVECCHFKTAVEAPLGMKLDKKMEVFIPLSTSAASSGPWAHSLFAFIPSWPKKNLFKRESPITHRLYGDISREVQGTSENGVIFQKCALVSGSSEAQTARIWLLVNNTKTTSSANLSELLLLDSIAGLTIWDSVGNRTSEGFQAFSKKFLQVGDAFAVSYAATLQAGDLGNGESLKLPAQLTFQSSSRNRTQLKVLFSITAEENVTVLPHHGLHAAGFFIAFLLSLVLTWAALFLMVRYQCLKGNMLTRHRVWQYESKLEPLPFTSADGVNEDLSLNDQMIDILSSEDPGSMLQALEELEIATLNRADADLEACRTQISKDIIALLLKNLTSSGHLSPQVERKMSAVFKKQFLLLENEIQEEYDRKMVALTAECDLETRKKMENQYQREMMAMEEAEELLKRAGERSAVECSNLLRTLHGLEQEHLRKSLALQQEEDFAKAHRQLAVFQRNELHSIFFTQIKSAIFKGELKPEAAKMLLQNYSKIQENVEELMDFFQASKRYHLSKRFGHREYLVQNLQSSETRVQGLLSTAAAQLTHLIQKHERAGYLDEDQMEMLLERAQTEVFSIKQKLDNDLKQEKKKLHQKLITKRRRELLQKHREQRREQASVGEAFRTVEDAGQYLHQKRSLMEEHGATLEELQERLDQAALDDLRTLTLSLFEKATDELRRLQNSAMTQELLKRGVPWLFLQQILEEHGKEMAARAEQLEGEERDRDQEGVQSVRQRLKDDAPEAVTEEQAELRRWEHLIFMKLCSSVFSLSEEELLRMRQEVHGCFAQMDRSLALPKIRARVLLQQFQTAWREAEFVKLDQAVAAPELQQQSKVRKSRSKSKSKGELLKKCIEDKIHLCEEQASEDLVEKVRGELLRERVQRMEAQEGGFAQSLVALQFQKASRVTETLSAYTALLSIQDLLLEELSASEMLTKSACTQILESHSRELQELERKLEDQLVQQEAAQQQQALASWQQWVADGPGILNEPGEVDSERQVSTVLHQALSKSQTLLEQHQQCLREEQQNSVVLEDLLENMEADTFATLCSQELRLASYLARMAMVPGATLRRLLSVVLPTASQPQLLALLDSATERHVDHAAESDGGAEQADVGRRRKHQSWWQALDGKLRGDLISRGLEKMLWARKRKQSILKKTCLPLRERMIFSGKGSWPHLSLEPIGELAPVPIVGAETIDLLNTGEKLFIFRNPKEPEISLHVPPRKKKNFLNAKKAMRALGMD
inactive: [1] -0.073 | filanesib -0.142 | zotarolimus -0.039 | idasanutlin 0.053 | alisertib -0.066 | [2] -0.146 | gefitinib 0.09 | [3] 0.016 | lapatinib -0.224 | pictilisib -0.194 | [4] 0.022 | crizotinib -0.061 | [5] -0.244 | [6] -0.209 | duvelisib -0.162 | gandotinib 0.071 | tozasertib 0.02 | [7] -0.052 | doramapimod 0 | ispinesib 0.065
